Each structure is given as a SMILES string. The whole screen tested about 340,000 compounds, of which about 1,700 (0.5%) were called active. Rule as the data show it: active = inhibition above about 36%; inactive = the rest. Many of the other results were omitted from the sample, so actives are more common in it than they were.

This experiment deals with Serine protease HTRA1 (Homo sapiens) (UniProt Q92743). As to the kind of experiment: inhibition of human HTRA1 peptidase – biochemical, fluorescence polarization, HTS, primary screen (AID 504803).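 Also: 0% = enzyme with DMSO and 100% = wells lacking enzyme.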 The following applies: recombinant HTRA1, FP-rhodamine activity-based probe, at 5.96 µM, hits give high values.
Chain of Serine protease HTRA1 (Homo sapiens) (Q92743 whole entry, looked up): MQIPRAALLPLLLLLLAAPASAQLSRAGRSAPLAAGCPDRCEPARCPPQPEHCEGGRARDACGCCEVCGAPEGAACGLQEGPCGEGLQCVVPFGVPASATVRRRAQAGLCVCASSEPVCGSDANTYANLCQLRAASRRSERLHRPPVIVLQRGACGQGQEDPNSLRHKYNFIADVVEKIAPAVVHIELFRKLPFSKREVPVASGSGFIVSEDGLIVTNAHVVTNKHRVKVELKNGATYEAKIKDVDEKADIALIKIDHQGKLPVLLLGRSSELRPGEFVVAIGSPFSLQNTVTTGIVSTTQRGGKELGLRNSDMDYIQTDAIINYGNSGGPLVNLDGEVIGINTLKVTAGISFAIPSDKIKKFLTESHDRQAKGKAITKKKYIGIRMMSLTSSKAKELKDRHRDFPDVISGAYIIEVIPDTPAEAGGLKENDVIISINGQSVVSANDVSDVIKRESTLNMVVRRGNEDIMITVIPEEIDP
One may read the inhibition as the change of the read-out against control, counted positive when it falls. Turning to `COc1ccc(CNC(=O)/C(C#N)=C/c2cccc(OC)c2OC)cc1`, the inhibition was -5.58% (inactive). With `O=Nc1c(O)cc(O)c2ccccc12` the figure was 42.4% (active); with `CCCCN1CC(C)(C)[C@H](CC(=O)Nc2ccc(Br)cc2)C1=O`, -7.94% (inactive). In the case of `COc1ccc(-c2cnc3c(c2)C(=O)N([C@H](C)CO)C[C@@H](C)[C@H](CN(C)Cc2ccccc2)O3)cc1`, the inhibition was -5.18% (inactive). With `C[C@H](O)[C@@H]1C(=O)N2CCc3c([nH]c4ccccc34)[C@@H]2C[C@@H]1N(C)C(=O)Nc1ccc(F)cc1` the figure was -1.56% (inactive). With `O=C(NCc1nnnn1-c1ccc(Cl)cc1)c1ccc([N+](=O)[O-])o1` the figure was 2.97% (inactive); with `CC(C)n1cnc2c(NCc3ccccc3)cc(OCC3CCN(C)CC3)cc21`, 40.1% (active). With `O=C(N/N=C/c1cccnc1)c1cc2ccccc2cc1O` the figure was 41% (active).

In the case of `O=C(C[C@H]1C[C@H]2c3cc(NS(=O)(=O)c4ccc(F)cc4)ccc3O[C@H]2[C@H](CO)O1)NCc1cc(F)ccc1F`, the inhibition is -9.74% (inactive). With `O=C(OCc1ccccc1)N1CCC2CC1c1ccc(-c3ccc4c(c3)OCO4)cc12` (configuration not stated) the figure was -25% (inactive); with `Cc1cc(/C=N/Nc2ccc([N+](=O)[O-])cn2)c(C)n1-c1cccc(C(=O)O)c1`, 40.5% (active). With `CCN(CC)S(=O)(=O)c1ccc(N2CCOCC2)c(NC(=O)C2COc3ccccc3O2)c1` (configuration not stated) the figure was -9.82% (inactive). As to `CCC(C)Cn1c(O)cc2nn(-c3nc4ccccc4s3)c(=O)c-2c1C` (configuration not stated), the inhibition is 61.1% (active). With `Cc1ccc(C(=O)N[C@H](C(=O)N2CCN(c3ncccn3)CC2)C(C)C)cc1` the figure was 5.28% (inactive); with `C[C@H]1CN([C@@H](C)CO)C(=O)CCCn2cc(nn2)CO[C@@H]1CN(C)C(=O)Nc1ccccc1`, 2.55% (inactive). With `COc1cc(C=NC2CCCCC2)ccc1O` the figure was 0.85% (inactive). `COc1cc(NC(=O)C2=C(C)OCCS2)c(Cl)cc1C(=O)NCCCN1CCCC(C)C1` (configuration not stated): the inhibition is -6.48% (inactive). With `Cn1nc(N)c2ncc(C(Cl)(Cl)Cl)nc21` the figure was -0.52% (inactive). With `O=C1OCCC1=COCCCCOC=C1CCOC1=O` the figure was -3.04% (inactive). With `Cn1c(SCC(=O)N/N=C/c2ccc(O)c(O)c2)nc2ccccc21` the figure was 41.2% (active). For the compound `C=CCOc1ccccc1CNn1c(C)n[nH]c1=S`, the inhibition was 3.58% (inactive). With `COc1c(O)cc2oc(-c3ccc(O)c(O)c3)cc(=O)c2c1O` the figure was 25.7% (inactive); with `C[C@H]1CN([C@@H](C)CO)C(=O)c2cc(C3=CCCCC3)cnc2O[C@@H]1CN(C)C(=O)Cc1ccccc1`, -0.1% (inactive). On to `O=c1ccc2c(-c3ccccc3S(=O)(=O)O)c3ccc(O)c(O)c3oc-2c1O`, for which the inhibition was 37.8% (active).

In the case of `Cc1ccc(Nc2nc(Cl)c(C=O)s2)cc1`, the inhibition was -8.62% (inactive). With `CC(OC(=O)c1ccc(NC(=O)CC#N)cc1)C(=O)Nc1ccc(S(=O)(=O)N2CCCC2)cc1` (configuration not stated) the figure was -20% (inactive). `CC(=O)N/N=C(\C)c1ccc(Br)cc1Br`: the inhibition was 2.26% (inactive). With `CCCN(CCC)C(=O)C1c2ccccc2Oc2ccccc21` the figure was 38.1% (active); with `CCc1nnc(SCc2cccc(F)c2)nc1CC`, -3.55% (inactive). On to `COc1cc(C(=O)OCCCN2CCOCC2)cc(OC)c1OC`, for which the inhibition was -2.46% (inactive).

For `CC(=O)n1c(C=Nc2ccccc2)c(O)c2ccccc21`, the inhibition was -1.27% (inactive). With `COc1ccc(C(=O)Nc2cccc(/C=C(/CCC(=O)O)c3nc4ccccc4s3)c2)cc1` the figure was -96.2% (inactive); with `COc1ccc(-c2csc(Nc3cccc(C)n3)n2)cc1OC`, 13.4% (inactive).

Turning to `Oc1c(CN2CCN(c3ccc(F)cc3)CC2)cc(Cl)c2cccnc12`, the inhibition was 50.4% (active). With `COc1ccccc1-c1nc(C(F)(F)F)c(OC)o1` the figure was -5.12% (inactive); with `CCOC(=O)C(=Cc1ccccc1)C(=O)c1ccccc1`, -10% (inactive). With `Cc1ccc(NC(=O)COc2ccc(/C=N\NC(=O)c3cccnc3)cc2)cc1C` the figure was -7.41% (inactive). With `O=C1c2ccccc2C(=O)c2c1cccc2N1CCN(CCO)CC1` the figure was 9.89% (inactive).

On to `CCCCCCNC(=O)O[C@H]1CN(C(=O)OC(C)C)N(C(=O)OC(C)C)[C@@H]2CN(S(=O)(=O)c3ccc(C)cc3)C[C@]12O`, for which the inhibition is -18.8% (inactive).

Turning to `Cc1cc2c3ccccc3[nH]c(=O)n2n1`, the inhibition is -0.09% (inactive).

For the compound `Cc1ccc(Nc2ccccc2N)cc1`, the inhibition was 47.8% (active). As to `CC(=O)Nc1ccc(NS(=O)(=O)c2ccc3c(c2)NC(=O)CC(=O)N3)cc1`, the inhibition is 6.8% (inactive). `CCCCN1C(=O)C(CC(=O)NCc2cccs2)CC(C(=O)N2CCOCC2)=C1C` (configuration not stated): the inhibition is 1.73% (inactive).

As to `Cc1cc(Nc2ccccc2)n(C(=O)c2ccc(N)cc2)n1`, the inhibition is -10.8% (inactive). For `C[C@H]1CN([C@@H](C)CO)C(=O)CCCn2cc(nn2)CO[C@@H]1CN(C)S(=O)(=O)c1ccc(-c2ccccc2)cc1`, the inhibition is -3.19% (inactive). For the compound `CN(C)c1ccc(N/C=C/C(=O)C(F)(F)F)cc1`, the inhibition was 38.7% (active).

Regarding `COCC1CCCCN1C(=O)c1cc(COc2ccc(C)c(C)c2)on1` (configuration not stated), the inhibition was -4.09% (inactive). With `CC(C)/C=N/NC(=O)c1cc(Br)ccc1O` the figure was 6.13% (inactive). With `COc1ccc(N2CCN(C3CC(=O)N(c4ccc5c(c4)OCCO5)C3=O)CC2)cc1` (configuration not stated) the figure was 4.17% (inactive); with `Cn1c(CCN2CCN(c3ccccn3)CC2)nc2cc(NS(=O)(=O)c3ccc(F)cc3)ccc21`, -0.52% (inactive); with `Cc1ccc(S(=O)(=O)NCCC(=O)OCC(=O)N(C)c2ccccc2)cc1`, 5.9% (inactive). With `Nc1ccc(C(=O)Nc2ccccc2N)cc1` the figure was 6.6% (inactive).

With `COc1ccc(NC(=O)c2cc(=O)[nH]c3ccccc23)cc1S(=O)(=O)N1CCOCC1`, the inhibition was -7.81% (inactive). With `Fc1ccccc1N=C1Nc2cccc3cccc1c23` the figure was -6.03% (inactive); with `O=C(c1ccccc1)N1CCN(c2cc(-c3ccccc3)nc3cc(-c4cccc(Cl)c4)nn23)CC1`, -11.5% (inactive). With `COc1ccc(Br)cc1/C=N/Nc1ccc(S(=O)(=O)Nc2ccccc2C(=O)O)cc1[N+](=O)[O-]` the figure was -2.73% (inactive); with `Oc1ccc(-c2nc3ccccc3nc2-c2ccc(O)cc2O)c(O)c1`, -7.06% (inactive); with `CC(OC(=O)c1cccnc1Cl)C(=O)NC1CCCCC1` (configuration not stated), 2.76% (inactive). With `CC(C)C1N=C2c3ccccc3N=C(SCC(=O)c3ccc(O)c(O)c3)N2C1=O` (configuration not stated), the inhibition is 59.3% (active). With `Cc1ccc(C=O)c([B-](F)(F)F)c1` the figure was 4.92% (inactive); with `O=C(c1cc(S(=O)(=O)N2CCOCC2)ccc1Cl)N1CCOCC1`, 2.81% (inactive). For the compound `Clc1ccc(CSc2nnc3c(n2)[nH]c2ccccc23)cc1`, the inhibition is -20.7% (inactive). With `COc1ccc(CN2C(=O)C(CC(=O)NCCCCc3ccccc3)CC(C(=O)N3CCOCC3)=C2C)cc1` (configuration not stated) the figure was 5.2% (inactive); with `COc1ccc(-c2ccc(CN3C(CC(C)C)C(=O)N(Cc4cn(CC5CCCCC5)nn4)CCS3(=O)=O)cc2)cc1` (configuration not stated), -45.1% (inactive); with `O=C(NCCS(=O)(=O)N1CCN(c2ccccc2)CC1)c1cc(=O)c2ccccc2o1`, 1.65% (inactive). With `N#Cc1ccsc1NC(=O)CN1CCN(S(=O)(=O)c2cc(Cl)ccc2Cl)CC1` the figure was -36.8% (inactive).

As for `Cc1[nH]c2ccccc2c1C(=O)C(=O)NCc1nnnn1-c1cccc(F)c1`, the inhibition is 7.28% (inactive).

For `c1ccc2[nH]c(-c3nc4ccccc4[nH]3)nc2c1`, the inhibition is 80.8% (active). In the case of `CCOC(=O)CC(NC(=O)C1c2ccccc2Oc2ccccc21)c1ccc(C)cc1` (configuration not stated), the inhibition is -3.25% (inactive). Regarding `O=C1CC(NNc2ccccc2)C(=O)N1c1cccc(Cl)c1` (configuration not stated), the inhibition is -8.57% (inactive). With `CSc1ncnc2c1ncn2CCCNCc1ccco1` the figure was 8.47% (inactive); with `CC(=O)Nc1ccc(S(=O)(=O)Nc2ccc(N3CCCCC3)cc2)cc1`, 52.4% (active). With `CC(C)c1ccc(C=NNc2ccc([N+](=O)[O-])cn2)cc1` the figure was -18.3% (inactive); with `C[C@@H]1CN([C@H](C)CO)C(=O)CCCn2cc(nn2)CO[C@H]1CN(C)S(=O)(=O)c1ccc(Oc2ccccc2)nc1`, 5.67% (inactive); with `CC1=C(C(=O)N2CCOCC2)CC(CC(=O)NCc2cccc3ccccc23)C(=O)N1CCC1=CCCCC1` (configuration not stated), -3.43% (inactive). As to `COc1ncnc2c1ncn2CCCNCCN1CCOCC1`, the inhibition was 0.71% (inactive).

Turning to `COc1ccccc1C1=Nc2cccc3cccc(c23)N1`, the inhibition is 60.3% (active). With `COc1ccc(CN2C(=O)C(CC(=O)NC3CCCCC3)CC(C(=O)N3CCOCC3)=C2C)cc1` (configuration not stated) the figure was 9.07% (inactive); with `CCOc1c2ccc(C(=O)NCc3ccc(OC(F)(F)F)cc3)cc2nn1C`, -3.97% (inactive). With `C[C@H]1CN([C@@H](C)CO)C(=O)CCCn2cc(nn2)CO[C@@H]1CN(C)S(=O)(=O)c1ccc(-n2cccn2)cc1` the figure was -3.1% (inactive); with `O=C(N/N=C/c1ccc(O)c(O)c1)C1c2ccccc2Oc2ccccc21`, 68.8% (active); with `COc1ccc(Nc2ccc3ccccc3c2)cc1`, 24.9% (inactive). With `CCOc1ccc(/C=N/NC(=O)CSc2ccccn2)cc1O` the figure was 9.01% (inactive); with `Nc1cc(=O)c2[nH]cnc2[nH]1`, -44.6% (inactive); with `N#Cc1ccc(OCC(=O)Nc2nc(-c3ccccn3)cs2)cc1`, 19.1% (inactive).

For `Brc1ccccc1C1Nc2cccc3cccc(c23)N1`, the inhibition is 59.2% (active). With `COc1ccc(NC(=O)N(C)C[C@H]2Oc3ncc(C#C[C@@H](C)O)cc3C(=O)N([C@H](C)CO)C[C@H]2C)cc1` the figure was 6% (inactive).

Values taken from PubChem BioAssay AID504803 (The Scripps Research Institute Molecular Screening Center, 2011).
